Holding throughout (experiment): inhibition of PEG-3 promoter-driven reporter – cell-based, HeLa, luciferase, CREF/GAPDH counter-screen panel, dose response (AID 624167)
In general terms: A counterscreen serves to expose hits that act by an unwanted route or on another target.

For test [1], the target named is PEG-3 (UniProt Q6IN02). The conditions noted are these: CREF/GAPDH counter-screens; HeLa PEG-Prom luciferase reporter, overnight, run 1, dose range 1, at 100 µM (top of the series) unless noted.
PEG-3, sequence (Q6IN02 whole entry, looked up): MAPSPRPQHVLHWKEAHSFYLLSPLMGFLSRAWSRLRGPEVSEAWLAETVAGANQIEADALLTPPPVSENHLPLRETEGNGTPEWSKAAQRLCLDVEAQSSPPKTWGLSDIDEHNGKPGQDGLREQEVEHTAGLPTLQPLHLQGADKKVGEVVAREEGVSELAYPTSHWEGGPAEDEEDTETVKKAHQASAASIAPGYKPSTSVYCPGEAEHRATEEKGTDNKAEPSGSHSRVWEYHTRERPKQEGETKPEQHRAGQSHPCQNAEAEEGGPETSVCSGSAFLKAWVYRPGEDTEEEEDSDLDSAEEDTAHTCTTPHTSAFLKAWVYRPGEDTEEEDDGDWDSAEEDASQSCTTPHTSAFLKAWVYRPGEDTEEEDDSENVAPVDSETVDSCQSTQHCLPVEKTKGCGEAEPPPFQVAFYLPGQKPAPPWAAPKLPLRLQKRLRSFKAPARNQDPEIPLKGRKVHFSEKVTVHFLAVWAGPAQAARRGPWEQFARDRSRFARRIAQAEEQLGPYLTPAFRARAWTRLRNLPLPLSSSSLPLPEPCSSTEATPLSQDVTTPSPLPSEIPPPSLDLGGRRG
The target of test [2] is PEG-3 (UniProt Q6IN02). The following applies: CREF/GAPDH counter-screens; HeLa PEG-Prom luciferase reporter, overnight, run 2, dose range 1, at 100 µM (top of the series) unless noted.
Test [3] relates to Rat fibroblasts (CREF). The following applies: CREF/GAPDH counter-screens; run 1, dose range 1, at 100 µM (top of the series).
The subject of test [4] is Rat fibroblasts (CREF). The following applies: CREF/GAPDH counter-screens; run 2, dose range 1, at 100 µM (top of the series).

The term inhibition denotes the drop in the measured response relative to a control, in per cent. In the case of `COc1ccc(/C=C2/CCCC(CN(C)C)C2=O)cc1` (stereo unspecified), the inhibition in test [1] came out at 99.5%; in test [2], 98.8%; in test [3], 95.5%; in test [4], 68.5%.

As to `COC1=CC(=O)c2c(ccc3ncnc(N)c23)C1=O`, the inhibition in test [1] stood at 102%; in test [2], 99%; in test [3] it was 101%; in test [4], 100%.

For the compound `CCOc1ccc2c(ccc(/C=C/c3cc(C)c4cccnc4c3O)[n+]2C)c1`, the inhibition in test [1] worked out at 101%; in test [2] it was 99.4%; in test [3], 98.8%; in test [4] it was 98.5%.

For the compound `Oc1c(Br)cc(Br)c2cccnc12`, the inhibition in test [1] was found to be 81.8%; in test [2], 71%; in test [3], 88.2%; in test [4] it was 94.5%.

As for `COc1cc(Nc2c3ccccc3nc3ccccc23)cc(OC)c1OC`, the inhibition in test [1] came out at 102%; in test [2], 102%; in test [3], 92.9%; in test [4], 72.1%.

Regarding `COC(=O)C1C=CC(OC2OC(COC(C)=O)C(OC(C)=O)C(OC(C)=O)C2OC(C)=O)n2c(=O)n(-c3ccccc3)c(=O)n21` (stereo unspecified), the inhibition in test [1] stood at 99.8%; in test [2] it was 98.3%; in test [3], 98.1%; in test [4], 99.1%.

For the compound `CCCCC(=O)NC(c1ccccc1OC)c1ccc2cccnc2c1O` (stereo unspecified), the inhibition in test [1] is 67.7%; in test [2], 68.4%; in test [3], -8.76%; in test [4], 5.38%.

Consider `CC1=NOC(=O)/C1=C\c1ccc(-c2ccccc2Br)o1`, for which the inhibition is 99.2% in test [1], 98.5% in test [2], 94.2% in test [3] and 53.8% in test [4].

As for `O=C(Nc1ccccc1)c1nc[nH]c1C(=O)NCCCCCCNC(=O)c1[nH]cnc1C(=O)Nc1ccccc1`, the inhibition in test [1] is -14.1%; in test [2], 24.2%; in test [3], -4.97%; in test [4], -1.9%.

For the compound `C=CCn1c(C)cc(C(=O)COc2ccc(C)nc2[N+](=O)[O-])c1C`, the inhibition in test [1] was found to be 61.3%; in test [2], 43.4%; in test [3], 42.2%; in test [4], 46.5%.

On to `Cc1ccc(-n2[nH]c(=O)c(-c3ccccn3)c2C)cc1`, for which the inhibition stood at 94.8% in test [1], 90.3% in test [2], 86.5% in test [3] and 87.2% in test [4].

Regarding `CC(=O)NC(c1ccc(Cl)cc1)c1ccc2cccnc2c1O` (stereo unspecified), the inhibition in test [1] was 97.5%; in test [2], 88.3%; in test [3], 4.58%; in test [4], 23%.

With `O=C(NC(=O)c1ccccc1)Nc1ccccn1`, the inhibition in test [1] worked out at 98.8%; in test [2], 94%; in test [3], 95.3%; in test [4] it was 96.8%.

With `COC(=O)c1c(N)sc(C(=O)NCCc2ccccc2)c1C`, the inhibition in test [1] came to 101%; in test [2], 102%; in test [3], 93.6%; in test [4] it was 92.9%.

On to `CN1CCC2(CC1)N=C(c1ccc(F)cc1)C(=S)N2C(=O)c1ccc(C(C)(C)C)cc1`, for which the inhibition turned out to be 102% in test [1], 99% in test [2], 98.7% in test [3] and 68.4% in test [4].

For `COc1cc(SC)ccc1C(=O)Nc1ncc(C)s1`, the inhibition in test [1] was 95.5%; in test [2] it was 98.2%; in test [3] it was 97.8%; in test [4] it was 97.3%.

`CN(C)c1ccc(NC(=S)c2ccccn2)cc1`: the inhibition in test [1] amounted to 93.1%; in test [2] it was 85.4%; in test [3], 94.4%; in test [4] it was 96.1%.

Regarding `CS(=O)(=O)c1ccc(-c2cn3cc(C(=O)O)ccc3n2)cc1`, the inhibition in test [1] is 82.1%; in test [2], 57.2%; in test [3], 71%; in test [4], 66.8%.

Turning to `CCCCCCN1C=C/C(=C\C=C(C#N)C#N)c2ccccc21`, the inhibition is 54.3% in test [1], 78.7% in test [2], 43.7% in test [3] and 89.7% in test [4].

`Cc1cccc(OCC(=O)NCC(=O)N/N=C/c2cc(Br)cc(Br)c2O)c1`: the inhibition was 75% in test [1], 86.2% in test [2], 65.6% in test [3] and 74.7% in test [4].

With `N=c1n(CCN2CCCCC2)c2ccccc2n1CC(O)c1ccc(Cl)c(Cl)c1` (stereo unspecified), the inhibition in test [1] stood at 99.3%; in test [2], 98.6%; in test [3] it was 100%; in test [4], 99.7%.

`NC(Cc1ccc(F)cc1)c1csc(Nc2cc(Oc3ccccc3)ncn2)n1` (stereo unspecified): the inhibition in test [1] came out at 102%; in test [2], 101%; in test [3] it was 95.3%; in test [4], 94.1%.

For `O=c1c2ccccc2cnn1-c1nc2ccccc2[nH]1`, the inhibition in test [1] is 98.4%; in test [2] it was 99.5%; in test [3] it was 101%; in test [4], 100%.

Turning to `O=C(COc1ccc(Cl)cc1Cl)Nc1ccccn1`, the inhibition was 94% in test [1], 98.4% in test [2], 101% in test [3] and 99.7% in test [4].

Regarding `CCSc1nc2ccccc2n1C(=O)/C=C\c1ccc(OC)c(OC)c1`, the inhibition in test [1] was determined as 99.4%; in test [2], 95.2%; in test [3] it was 46.8%; in test [4] it was 91.8%.

As for `CN(C)c1ccc(C=c2c3ccccc3n3c2cc(-c2ccccc2)[n+]3C)cc1`, the inhibition in test [1] came out at 98.9%; in test [2], 102%; in test [3], 101%; in test [4], 100%.

For `COc1ccc(/C=C2\SC(=S)N(CCCC(=O)NNC(=O)c3ccccc3O)C2=O)cc1`, the inhibition in test [1] was 89.6%; in test [2], 81.1%; in test [3], 23.4%; in test [4] it was 43.3%.

In the case of `CCCC(=O)NC(c1ccc(C)cc1)c1ccc2cccnc2c1O` (stereo unspecified), the inhibition in test [1] amounted to 96.2%; in test [2], 83.5%; in test [3], 3.2%; in test [4], 23.3%.

On to `CCCOc1ccc2cc(-c3ccccn3)c(=O)oc2c1`, for which the inhibition is 93.5% in test [1], 94.5% in test [2], 96.1% in test [3] and 95.4% in test [4].

On to `CCc1ccc(/C=C2\SC(=S)N(CCCC(=O)NC3=NCCS3)C2=O)cc1`, for which the inhibition came to 96% in test [1], 77.5% in test [2], 0.087% in test [3] and 7.65% in test [4].

With `CCCC(=O)NC(c1ccccc1)c1ccc2cccnc2c1O` (stereo unspecified), the inhibition in test [1] is 36.8%; in test [2], 71% [run 2, dose range 1, at 25 µM]; in test [3], 59%; in test [4], 44.9%.

For the compound `CCCn1nc(C(=O)Nc2nc(-c3ccccn3)cs2)c2ccccc2c1=O`, the inhibition was 84.7% in test [1], 80.4% in test [2], 7.59% in test [3] and 23.2% in test [4].

On to `Cc1ccc(-c2cc3c(nn2)-c2ccccc2C3=O)cc1`, for which the inhibition in test [1] worked out at 98.6%; in test [2], 88.7%; in test [3], 92.8%; in test [4] it was 94.8%.

For the compound `O=c1oc2ccccc2cc1-c1cn2ccccc2n1`, the inhibition in test [1] is 92.7%; in test [2], 94.2%; in test [3] it was 94.6%; in test [4], 93.7%.

The values are drawn from PubChem BioAssay.
